# In ChEMBL document CHEMBL3988442, “University of Dundee, Small-Polar-MMV Screening Library” (2021):
# For some of these results: Potency and affinity values are given separately.
# Legend:
# Parameters in all cases: scale not given: direction of the effect not stated beside the values
# [1] = biological target: Protein translocase subunit SecA (Escherichia coli (strain K12)) (UniProt P10408); test: Assay to Identify E. coli SecA ATPase Inhibitors; format: functional; details: 30 µM
# [2] = biological target: T1, Ubiquitin-activating enzyme e1, putative (Leishmania donovani (strain BPK282A1)) (UniProt E9BSI1); test: Leishmania donovani Ubiquitin Activating Enzyme (LdE1); format: functional; details: 30 µM
# T1 sequence (whole entry): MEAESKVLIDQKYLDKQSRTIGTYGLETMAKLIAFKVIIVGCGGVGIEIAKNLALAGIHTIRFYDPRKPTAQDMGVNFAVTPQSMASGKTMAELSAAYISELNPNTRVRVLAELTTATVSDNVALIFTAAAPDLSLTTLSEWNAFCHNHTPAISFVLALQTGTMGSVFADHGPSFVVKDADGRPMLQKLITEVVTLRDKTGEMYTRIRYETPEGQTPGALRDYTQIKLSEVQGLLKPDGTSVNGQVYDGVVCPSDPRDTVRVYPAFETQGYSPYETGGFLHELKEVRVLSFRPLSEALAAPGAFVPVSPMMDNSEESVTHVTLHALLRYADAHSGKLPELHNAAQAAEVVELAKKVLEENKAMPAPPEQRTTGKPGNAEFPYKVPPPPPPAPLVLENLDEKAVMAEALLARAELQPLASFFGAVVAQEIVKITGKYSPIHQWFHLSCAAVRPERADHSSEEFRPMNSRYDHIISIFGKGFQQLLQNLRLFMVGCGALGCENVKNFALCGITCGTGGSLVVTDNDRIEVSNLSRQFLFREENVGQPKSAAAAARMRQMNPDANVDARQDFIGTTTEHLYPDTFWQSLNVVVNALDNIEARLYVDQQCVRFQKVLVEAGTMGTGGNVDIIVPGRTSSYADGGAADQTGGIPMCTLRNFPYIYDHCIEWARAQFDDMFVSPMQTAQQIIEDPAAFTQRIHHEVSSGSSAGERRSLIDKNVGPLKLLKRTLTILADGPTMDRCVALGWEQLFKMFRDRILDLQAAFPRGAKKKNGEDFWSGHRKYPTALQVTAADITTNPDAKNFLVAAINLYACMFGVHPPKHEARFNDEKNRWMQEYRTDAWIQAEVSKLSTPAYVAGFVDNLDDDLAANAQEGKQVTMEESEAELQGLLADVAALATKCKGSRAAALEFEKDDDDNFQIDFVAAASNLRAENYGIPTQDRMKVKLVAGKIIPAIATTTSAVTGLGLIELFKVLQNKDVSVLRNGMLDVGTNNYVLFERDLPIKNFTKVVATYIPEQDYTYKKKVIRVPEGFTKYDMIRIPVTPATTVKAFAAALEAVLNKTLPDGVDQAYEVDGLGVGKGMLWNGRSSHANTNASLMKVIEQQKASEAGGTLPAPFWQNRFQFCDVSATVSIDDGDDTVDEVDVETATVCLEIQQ
# [3] = biological target: AMP-activated protein kinase, AMPK (Homo sapiens) (UniProt P54646+O43741+P54619+Q9UGJ0+Q9Y478+Q13131+Q9UGI9); test: AMP-dependent Kinase enzyme assay. An in vitro enzyme assay that detects ADP turnover that is directly proportional to AMPK activity. This uses naive AMPK that is activated during the assay with MK-8722; format: functional; details: 30 µM
# [4] = biological target: Sialic acid-binding Ig-like lectin 9 (Homo sapiens) (UniProt Q9Y336); test: Hs-Siglec9 ALPHAscreen SOP 20170721; details: 10 µM
# Sequence of Sialic acid-binding Ig-like lectin 9 (Homo sapiens) (Q9Y336 whole entry): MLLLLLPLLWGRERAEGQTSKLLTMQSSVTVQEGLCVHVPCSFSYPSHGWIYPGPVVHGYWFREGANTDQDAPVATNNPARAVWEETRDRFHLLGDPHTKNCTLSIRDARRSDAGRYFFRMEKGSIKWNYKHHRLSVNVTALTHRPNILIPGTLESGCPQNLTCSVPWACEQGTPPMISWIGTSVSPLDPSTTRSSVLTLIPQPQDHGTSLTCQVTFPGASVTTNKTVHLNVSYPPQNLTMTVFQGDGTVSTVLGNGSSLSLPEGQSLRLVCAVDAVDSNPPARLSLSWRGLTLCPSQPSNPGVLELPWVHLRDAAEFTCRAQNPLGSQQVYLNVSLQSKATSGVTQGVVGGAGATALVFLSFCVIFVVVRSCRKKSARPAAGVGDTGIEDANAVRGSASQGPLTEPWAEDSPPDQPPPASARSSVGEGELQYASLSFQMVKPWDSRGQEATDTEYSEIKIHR
# Trypanosoma cruzi = test: Trypanosoma cruzi phosphomannomutase and mannose-1-phosphate guanylyltransferase assay; format: functional; details: 10 µM
# [5] = biological target: T2, Arginase-2, mitochondrial (Homo sapiens) (UniProt P78540); test: in vitro enzyme assay to detect the production of urea directly proportional to the activity of Arginase II; format: functional; details: 33.3 µM; also: in the data most compounds retested in dose-response had high values
# T2 sequence (whole entry): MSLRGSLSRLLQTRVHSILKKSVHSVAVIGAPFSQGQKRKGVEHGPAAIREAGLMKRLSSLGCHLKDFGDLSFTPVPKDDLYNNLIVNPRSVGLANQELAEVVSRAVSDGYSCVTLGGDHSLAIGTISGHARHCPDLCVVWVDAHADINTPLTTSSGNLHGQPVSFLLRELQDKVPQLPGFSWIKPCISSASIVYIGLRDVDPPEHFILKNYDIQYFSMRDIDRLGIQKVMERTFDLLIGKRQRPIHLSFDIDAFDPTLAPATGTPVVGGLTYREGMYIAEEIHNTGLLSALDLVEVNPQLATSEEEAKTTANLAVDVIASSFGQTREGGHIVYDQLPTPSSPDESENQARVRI
# [6] = biological target: T3, Proteasome subunit beta (Trypanosoma cruzi) (UniProt O96673); test: Trypanosoma cruzi proteasome chymotrypsin-like activity (TcProtChymo) assay.; also: in the data most compounds retested in dose-response had high values; format: functional; details: 9.37 µM
# T3 sequence (whole entry): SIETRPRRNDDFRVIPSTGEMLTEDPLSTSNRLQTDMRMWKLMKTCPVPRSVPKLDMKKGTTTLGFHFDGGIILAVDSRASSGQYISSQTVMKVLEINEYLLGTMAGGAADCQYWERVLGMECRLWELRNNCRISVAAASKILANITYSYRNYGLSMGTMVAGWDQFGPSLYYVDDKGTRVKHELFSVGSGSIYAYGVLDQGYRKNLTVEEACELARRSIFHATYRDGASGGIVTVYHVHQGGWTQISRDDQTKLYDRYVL
# Homo sapiens = organism: Homo sapiens; test: To identify inhibition of the IFN signalling (Jak-Stat) pathway via expression of an eGFP reporter gene under the control of an IFN-stimulated response element (ISRE) containing MxA promoter.; format: functional; details: 30 µM
# [7] = biological target: T4, Tyrosyl-tRNA synthetase, putative (Trypanosoma cruzi (strain CL Brener)) (UniProt Q4DSP6); test: Trypanosoma cruzi tyrosyl tRNA synthetase (TcYRS) _High Tyrosine SOP; format: functional; details: 30 µM; also: in the data most compounds retested in dose-response had high values
# T4 sequence (whole entry): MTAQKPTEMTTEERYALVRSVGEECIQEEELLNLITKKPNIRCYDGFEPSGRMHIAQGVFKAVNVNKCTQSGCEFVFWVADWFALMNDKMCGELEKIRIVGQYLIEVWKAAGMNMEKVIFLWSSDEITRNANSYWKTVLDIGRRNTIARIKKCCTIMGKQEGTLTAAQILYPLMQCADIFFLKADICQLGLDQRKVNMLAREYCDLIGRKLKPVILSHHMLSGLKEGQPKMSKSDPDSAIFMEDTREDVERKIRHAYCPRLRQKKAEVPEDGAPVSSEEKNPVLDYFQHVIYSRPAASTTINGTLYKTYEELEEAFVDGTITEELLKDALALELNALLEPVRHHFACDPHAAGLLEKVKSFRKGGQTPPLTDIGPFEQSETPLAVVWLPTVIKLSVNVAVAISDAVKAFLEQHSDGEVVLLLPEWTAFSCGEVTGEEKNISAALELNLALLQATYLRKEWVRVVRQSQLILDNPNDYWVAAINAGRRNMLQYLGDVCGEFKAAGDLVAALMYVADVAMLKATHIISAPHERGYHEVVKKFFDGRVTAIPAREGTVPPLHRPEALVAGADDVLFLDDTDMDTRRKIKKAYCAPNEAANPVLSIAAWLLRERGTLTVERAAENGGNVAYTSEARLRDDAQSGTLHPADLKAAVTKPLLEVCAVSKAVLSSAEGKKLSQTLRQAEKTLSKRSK
# [8] = biological target: T4, Tyrosyl-tRNA synthetase, putative (Trypanosoma cruzi (strain CL Brener)); test: Trypanosoma cruzi tyrosyl tRNA synthetase (TcYRS) SOP; format: functional; details: 30 µM
# [9] = biological target: Chromo domain-containing protein 1 (Saccharomyces cerevisiae (strain ATCC 204508 / S288c) (Baker's yeast)) (UniProt P32657); test: ScCHD-1 Enzyme Inhibition Assay; format: functional; details: 30 µM; also: in the data most compounds retested in dose-response had high values
# Sequence of Chromo domain-containing protein 1 (Saccharomyces cerevisiae (strain ATCC 204508 / S288c) (Baker's yeast)) (P32657 whole entry, the tested form may be a part): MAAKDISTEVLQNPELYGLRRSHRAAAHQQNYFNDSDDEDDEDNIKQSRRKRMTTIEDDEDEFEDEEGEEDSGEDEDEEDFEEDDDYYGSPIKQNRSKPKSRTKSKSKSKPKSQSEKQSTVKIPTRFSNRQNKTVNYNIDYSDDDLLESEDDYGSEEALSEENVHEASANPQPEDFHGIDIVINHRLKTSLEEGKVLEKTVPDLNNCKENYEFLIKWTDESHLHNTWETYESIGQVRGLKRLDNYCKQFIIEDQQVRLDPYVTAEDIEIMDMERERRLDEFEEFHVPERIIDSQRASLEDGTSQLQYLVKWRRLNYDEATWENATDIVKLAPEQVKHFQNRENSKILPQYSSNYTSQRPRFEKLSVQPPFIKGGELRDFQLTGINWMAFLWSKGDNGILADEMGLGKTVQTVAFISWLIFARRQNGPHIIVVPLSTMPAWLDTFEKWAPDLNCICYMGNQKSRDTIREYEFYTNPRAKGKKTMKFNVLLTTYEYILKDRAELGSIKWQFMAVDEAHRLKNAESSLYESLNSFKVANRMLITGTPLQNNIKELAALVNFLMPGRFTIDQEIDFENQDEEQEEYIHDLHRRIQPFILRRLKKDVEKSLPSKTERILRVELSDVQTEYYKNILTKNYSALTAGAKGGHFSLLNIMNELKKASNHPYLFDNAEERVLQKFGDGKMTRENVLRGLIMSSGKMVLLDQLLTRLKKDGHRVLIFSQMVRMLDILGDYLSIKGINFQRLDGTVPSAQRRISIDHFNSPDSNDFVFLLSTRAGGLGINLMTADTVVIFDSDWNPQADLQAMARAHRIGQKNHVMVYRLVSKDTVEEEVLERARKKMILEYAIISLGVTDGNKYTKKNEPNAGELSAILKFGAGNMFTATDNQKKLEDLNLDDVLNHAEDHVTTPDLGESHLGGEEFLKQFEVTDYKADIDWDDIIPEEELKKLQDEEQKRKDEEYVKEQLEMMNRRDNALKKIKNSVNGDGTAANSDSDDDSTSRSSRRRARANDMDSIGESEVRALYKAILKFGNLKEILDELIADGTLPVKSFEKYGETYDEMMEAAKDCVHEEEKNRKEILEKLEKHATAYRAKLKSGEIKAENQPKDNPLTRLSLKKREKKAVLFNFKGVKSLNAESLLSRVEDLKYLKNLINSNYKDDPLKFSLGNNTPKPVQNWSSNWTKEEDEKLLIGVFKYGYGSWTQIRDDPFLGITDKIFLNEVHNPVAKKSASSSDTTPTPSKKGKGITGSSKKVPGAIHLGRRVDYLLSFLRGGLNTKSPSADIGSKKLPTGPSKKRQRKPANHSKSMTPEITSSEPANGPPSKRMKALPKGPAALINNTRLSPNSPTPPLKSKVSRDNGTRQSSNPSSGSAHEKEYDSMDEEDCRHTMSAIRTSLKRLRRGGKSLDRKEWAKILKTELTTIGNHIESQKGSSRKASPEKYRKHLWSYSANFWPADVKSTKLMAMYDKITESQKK
# Sequence of Protein translocase subunit SecA (Escherichia coli (strain K12)) (P10408 whole entry): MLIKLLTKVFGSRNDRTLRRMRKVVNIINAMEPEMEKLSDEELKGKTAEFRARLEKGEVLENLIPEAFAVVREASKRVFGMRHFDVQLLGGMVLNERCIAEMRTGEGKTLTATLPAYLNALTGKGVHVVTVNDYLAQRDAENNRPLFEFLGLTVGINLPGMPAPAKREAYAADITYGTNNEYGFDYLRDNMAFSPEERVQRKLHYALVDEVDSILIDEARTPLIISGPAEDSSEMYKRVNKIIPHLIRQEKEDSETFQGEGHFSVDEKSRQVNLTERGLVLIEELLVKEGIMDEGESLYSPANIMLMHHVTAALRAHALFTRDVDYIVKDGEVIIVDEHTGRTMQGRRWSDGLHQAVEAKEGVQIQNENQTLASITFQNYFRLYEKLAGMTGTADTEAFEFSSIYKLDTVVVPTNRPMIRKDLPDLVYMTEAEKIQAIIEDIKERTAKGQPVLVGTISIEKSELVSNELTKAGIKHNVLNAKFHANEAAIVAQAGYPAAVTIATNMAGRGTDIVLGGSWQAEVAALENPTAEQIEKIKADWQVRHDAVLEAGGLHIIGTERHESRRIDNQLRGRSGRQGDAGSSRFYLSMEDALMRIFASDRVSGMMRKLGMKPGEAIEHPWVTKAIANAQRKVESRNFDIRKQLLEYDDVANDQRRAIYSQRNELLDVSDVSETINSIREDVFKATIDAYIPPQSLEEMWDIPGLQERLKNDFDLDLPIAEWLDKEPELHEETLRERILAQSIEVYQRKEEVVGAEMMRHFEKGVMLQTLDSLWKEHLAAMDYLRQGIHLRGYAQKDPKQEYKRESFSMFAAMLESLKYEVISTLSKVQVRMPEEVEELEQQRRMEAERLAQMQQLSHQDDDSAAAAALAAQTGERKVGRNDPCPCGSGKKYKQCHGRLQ
SMILES,Percent Effect [1],Percent Effect [2],Percent Effect [3],Percent Effect [4],Percent Effect (Trypanosoma cruzi),Percent Effect [5],Percent Effect [6],Percent Effect (Homo sapiens),Percent Effect [7],Percent Effect [8],Percent Effect [9]
O=C(NCC1CC1)C1CSCN1S(=O)(=O)c1cccc(F)c1 (stereo unspecified),-1.87%,8.22%,-0.192%,-1.84%,2.94%,-0.455%,25%,-0.563%,4.3%,12.5%,-3.76%
Cc1ccc(CN2CCC3(CC2)OC(C(=O)N(C)C)c2ccccc23)o1 (stereo unspecified),-0.000759%,4%,-1.87%,-0.475%,-10.2%,-8.63%,14.6%,2.54%,4.23%,0%,-8.66%
Cn1cc(C2CC(=O)NC23CCN(CC2CC2)CC3)cn1 (stereo unspecified),-4.62%,5.33%,-4.75%,13.8%,2.32%,4.12%,10.1%,0.353%,1.04%,10%,-6.87%
CCn1cc(CN2CCCN(C(=O)c3sccc3C#N)CC2)cn1,-4.12%,2.53%,-2.86%,-2.29%,-1.04%,-1.14%,-7.94%,-14%,2.46%,3.8%,4.04%
Cc1cc(CN2Cc3ccccc3CC2c2nnc(C)o2)on1 (stereo unspecified),-3.58%,2.6%,6.16%,3.48%,2.25%,4.84%,0.728%,-4.28%,6.67%,9.41%,-13.4%
O=C(NCc1ccoc1)NC1CCCN(c2ncccn2)C1 (stereo unspecified),-3.31%,7.89%,6.88%,0.569%,4.97%,-8.28%,15.8%,20.9%,3.19%,13%,-3.64%
CCOC(=O)N1CCN(c2nc(NC)c3ccccc3n2)CC1,-3.25%,4%,-1.05%,9.22%,4.52%,-5.46%,6.1%,3.01%,1.06%,5.13%,-1.69%
Cc1cc(NC(=O)NCC(O)c2ccc(Cl)cc2Cl)n(C)n1 (stereo unspecified),-2.82%,-2.63%,1.15%,8.57%,0.376%,-0.383%,-2.17%,-20.8%,-0.49%,-75.6%,-5.69%
CCc1ncnc2c1CCN(Cc1ccccn1)CC2,-1.83%,-1.33%,-3.43%,-1.27%,-5.11%,-11.4%,0%,-11.7%,-3.17%,-5.13%,-3.62%
COc1ccc(CN(C)C(=O)NCc2c(C)cc(C)[nH]c2=O)cc1,-4.97%,15.8%,-2.27%,-2.15%,-0.84%,1.08%,2.12%,9.7%,3.45%,18.5%,-0.177%
CCN1CCN(C2CCN(Cc3c(C)noc3C)CC2)C1=O,-8.32%,15.2%,-5.02%,13.7%,4.44%,-0.38%,6.8%,3.4%,6.4%,16.5%,-7.48%
